Measured values: PubChem BioAssay (Tox21)
Records with an inconclusive call do not appear. Calls of active or inactive are those of the source. Calls come from the whole dose curve; as a rule, active = well fitted curve in the direction sought with a large enough effect in the repeat runs; inconclusive = weak or mixed curves; inactive = no such curve, though single readings can be large; an effect the other way counts as inactive or inconclusive.

Assay: A CellTox Green Cytotoxicity Assay to monitor cytotoxicity in HEK293 cells - 0 hour (AID 1224869)
Conditions: CellTox Green fluorescence; series mostly up to 76.8 µM; cytotoxicity: at the top concentration
How it was run: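 HEK293 cells, 600/well, were preincubated 5 hours and then exposed to compounds at 37 C for up to 40 hours. A cell-impermeant cyanine dye staining dead-cell DNA was read by fluorescence at 0, 8, 16, 24, 32 and 40 h time points.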
% is set by controls: 0 for no effect and ±100 for the full control effect.
Note: nearly all actives have a fitted effect of over 50% in size.

Structure (SMILES)	cytotoxicity
Oc1c(Br)cc(Br)c2cccnc12	-2.2% [at 35.3 µM] (inactive)
O=C1c2c(O)ccc(O)c2C(=O)c2c(NCCNCCO)ccc(NCCNCCO)c21	-36.9% [at 35.3 µM] (inactive)
CCCCCCCC(C)=O	0.666% (inactive)
C=CCCCCCCC=C	-3.41% (inactive)
CC(=O)OC(OC(C)=O)c1ccc([N+](=O)[O-])o1	-1.67% (inactive)
CCCCCCC(C)Nc1ccc(Nc2ccccc2)cc1 (stereo not drawn)	-8.46% (inactive)
COc1ccc(-n2nc(CCC(=O)N(C)O)cc2-c2ccc(Cl)cc2)cc1	-8.49% [at 35.3 µM] (inactive)

Assay: qHTS RealTime-Glo MT Cell Viability Assay in HepG2 cells - 40 hour (AID 1224870); note: potency is the fitted concentration of half-maximal effect
Conditions: RealTime-Glo luminescence; series mostly up to 76.8 µM; activity change, negative = cytotoxic: at the top concentration
How it was run: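 HepG2 cells mixed with RealTime-Glo MT reagents (NanoLuc plus cell-permeant prosubstrate) were seeded at 600 cells/well, incubated 5 h at 37 C/5% CO2, then pinned with compounds in DMSO; nonlytic luminescence tracked viability during 40 h treatment.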

Structure (SMILES)	activity change, negative = cytotoxic	Potency
Clc1cccnc1	-5.47% (inactive)	–
C=C[C@](C)(O)CC[C@@H]1[C@@]2(C)CCCC(C)(C)[C@@H]2CC[C@@]1(C)O	–	54.9 µM (active)
Clc1ccc(C(Cn2ccnc2)OCc2c(Cl)cccc2Cl)c(Cl)c1 (stereo not drawn)	-20.1% [at 35.3 µM] (inactive)	–
Clc1nc2ccccc2s1	30.2% (inactive)	–
O=C(O)CCn1c2c(c3ccccc31)C[C@H](NS(=O)(=O)c1ccc(F)cc1)CC2	2.32% [at 35.3 µM] (inactive)	–
CC(C)=CC1CC(C)CCO1 (stereo not drawn)	3.37% (inactive)	–
S=C(SSSSSSC(=S)N1CCCCC1)N1CCCCC1	-10.6% [at 15.8 µM] (inactive)	–
CCC(=O)CC(C)CC (stereo not drawn)	-5.05% [at 0.29 µM] (inactive)	–
O=Cc1ccc(F)cc1	0.6% (inactive)	–
Cc1ccc(CCn2c3c(c4cc(Cl)ccc42)CN(C)CC3)cn1	-10.3% [at 35.3 µM] (inactive)	–
Clc1ccccc1CN1CCc2sccc2C1	1.43% [at 35.3 µM] (inactive)	–
Cc1cn[nH]c1	2.53% [at 35.3 µM] (inactive)	–
CCOB(OCC)OCC	-3.79% (inactive)	–
CCCCC(CC)COC(=O)c1ccc(O)cc1 (stereo not drawn)	–	inactive
CC(=O)Nc1ccc(O)cc1	–	inactive
NC(=O)c1nc(-c2cccc(-c3cc(F)ccc3OCC(F)(F)C(F)(F)F)c2)n[nH]1	-14.8% (inactive)	–
